{"source": "PubChem BioAssay (EPA / NIEHS)", "note": "Inconclusive results are not listed. The source made the active and inactive calls. The calls were made as follows: active = hit-call score of the fitted dose curve at least 0.9, where 1 is the maximum; inconclusive = response in the unintended direction; inactive = score below 0.9."}
{"target": "bovine Estrogen Receptor (ER), ESR1 (gene 407238) (UniProt P49884)", "sequence (P49884 whole entry, looked up)": "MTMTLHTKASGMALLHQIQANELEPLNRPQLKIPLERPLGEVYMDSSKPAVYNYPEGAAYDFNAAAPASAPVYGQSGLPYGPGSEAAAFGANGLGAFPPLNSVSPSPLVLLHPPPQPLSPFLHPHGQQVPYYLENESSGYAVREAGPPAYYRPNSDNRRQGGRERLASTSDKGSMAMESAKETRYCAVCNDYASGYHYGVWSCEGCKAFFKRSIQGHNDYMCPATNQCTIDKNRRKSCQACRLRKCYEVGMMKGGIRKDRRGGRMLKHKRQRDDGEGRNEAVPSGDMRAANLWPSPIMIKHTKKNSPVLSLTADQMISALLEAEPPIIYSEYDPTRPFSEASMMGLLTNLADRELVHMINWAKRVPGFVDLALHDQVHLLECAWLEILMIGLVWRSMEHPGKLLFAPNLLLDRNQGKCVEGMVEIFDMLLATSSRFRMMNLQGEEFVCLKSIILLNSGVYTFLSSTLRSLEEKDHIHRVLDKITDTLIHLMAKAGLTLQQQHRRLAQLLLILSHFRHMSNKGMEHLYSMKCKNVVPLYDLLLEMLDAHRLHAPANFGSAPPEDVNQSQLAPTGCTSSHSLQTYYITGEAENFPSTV", "experiment": "NVS_NR_bER: NovaScreen (NVS) Nuclear Receptor Binding Assay for bovine Estrogen Receptor (ER) (AID 2283345);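 also: actives lower the bound radioligand count which means they displace the ER ligand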", "how_it_was_run": "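Bovine uterine membranes; tritiated or iodinated radioligand; competitive displacement; 18 h; scintillation read; DMSO negative control; 25 uM duplicates, then concentration series for actives.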"}
{"smiles": "Oc1c(Br)cc(Br)cc1Br", "outcome": "inactive"}
{"smiles": "O=c1[nH]c2ccccc2n1C1CCN(CCCC(c2ccc(F)cc2)c2ccc(F)cc2)CC1", "outcome": "inactive"}
{"smiles": "C=CC(=O)[O][Sn]([CH2]CCC)([CH2]CCC)[CH2]CCC", "outcome": "inactive"}
{"target": "chimpanzee Androgen Receptor (AR), AR (gene 747460) (UniProt O97775)", "sequence (O97775 whole entry, looked up)": "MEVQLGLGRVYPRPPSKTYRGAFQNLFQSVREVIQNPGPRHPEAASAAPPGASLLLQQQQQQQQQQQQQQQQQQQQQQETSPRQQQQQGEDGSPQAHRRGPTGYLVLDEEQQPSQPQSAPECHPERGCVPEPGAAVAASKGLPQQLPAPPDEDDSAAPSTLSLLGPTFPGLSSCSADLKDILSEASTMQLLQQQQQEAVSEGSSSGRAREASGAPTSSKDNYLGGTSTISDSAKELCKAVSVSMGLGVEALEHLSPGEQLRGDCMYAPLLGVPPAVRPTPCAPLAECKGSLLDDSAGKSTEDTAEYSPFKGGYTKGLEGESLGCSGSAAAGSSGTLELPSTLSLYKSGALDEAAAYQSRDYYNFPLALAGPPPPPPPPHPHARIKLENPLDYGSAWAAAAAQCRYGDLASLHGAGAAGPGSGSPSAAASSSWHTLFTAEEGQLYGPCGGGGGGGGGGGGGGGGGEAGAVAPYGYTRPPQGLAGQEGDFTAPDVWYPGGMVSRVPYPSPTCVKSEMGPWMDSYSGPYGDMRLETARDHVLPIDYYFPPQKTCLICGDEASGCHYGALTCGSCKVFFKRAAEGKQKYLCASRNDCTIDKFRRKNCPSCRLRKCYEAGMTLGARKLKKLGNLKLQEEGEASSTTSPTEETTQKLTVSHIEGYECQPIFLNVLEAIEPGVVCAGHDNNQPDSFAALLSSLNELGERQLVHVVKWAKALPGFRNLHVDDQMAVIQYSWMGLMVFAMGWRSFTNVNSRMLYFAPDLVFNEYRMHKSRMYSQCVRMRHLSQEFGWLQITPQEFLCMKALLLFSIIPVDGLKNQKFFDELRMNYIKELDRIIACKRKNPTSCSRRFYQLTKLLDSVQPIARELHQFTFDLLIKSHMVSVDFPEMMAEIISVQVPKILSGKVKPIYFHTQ", "experiment": "NVS_NR_cAR: NovaScreen (NVS) Nuclear Receptor Binding Assay for chimpanzee Androgen Receptor (AR) (AID 2283346);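 also: radioligand displacement from AR measured by scintillation counting in a cell-free assay; a loss of bound radioligand signal versus DMSO counts as binding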", "how_it_was_run": "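Cell-free competition binding with insect-cell (Sf9/Sf21) extracted chimpanzee AR; scintillation signal from lysate at 72 h. Screened in duplicate at 25 uM, then concentration-response for actives; fitting relative to DMSO.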"}
{"smiles": "Cc1ccc2nc3sc(=O)sc3nc2c1", "AC50": "0.363 µM (active)"}
{"smiles": "Nc1ccc(N)cc1", "AC50": "25 µM (active)"}
{"smiles": "CC(C)=CC1C(C(=O)OCc2cccc(Oc3ccccc3)c2)C1(C)C", "note": "(stereo unspecified)", "outcome": "inactive"}
{"smiles": "N#CS", "outcome": "inactive"}
{"smiles": "C#CCOC(=O)/C=C(C)/C=C/CC(C)CCCC(C)C", "note": "(stereo unspecified)", "outcome": "inactive"}
{"target": "Estrogen receptor (Homo sapiens) (UniProt P03372)", "sequence (P03372 whole entry, looked up)": "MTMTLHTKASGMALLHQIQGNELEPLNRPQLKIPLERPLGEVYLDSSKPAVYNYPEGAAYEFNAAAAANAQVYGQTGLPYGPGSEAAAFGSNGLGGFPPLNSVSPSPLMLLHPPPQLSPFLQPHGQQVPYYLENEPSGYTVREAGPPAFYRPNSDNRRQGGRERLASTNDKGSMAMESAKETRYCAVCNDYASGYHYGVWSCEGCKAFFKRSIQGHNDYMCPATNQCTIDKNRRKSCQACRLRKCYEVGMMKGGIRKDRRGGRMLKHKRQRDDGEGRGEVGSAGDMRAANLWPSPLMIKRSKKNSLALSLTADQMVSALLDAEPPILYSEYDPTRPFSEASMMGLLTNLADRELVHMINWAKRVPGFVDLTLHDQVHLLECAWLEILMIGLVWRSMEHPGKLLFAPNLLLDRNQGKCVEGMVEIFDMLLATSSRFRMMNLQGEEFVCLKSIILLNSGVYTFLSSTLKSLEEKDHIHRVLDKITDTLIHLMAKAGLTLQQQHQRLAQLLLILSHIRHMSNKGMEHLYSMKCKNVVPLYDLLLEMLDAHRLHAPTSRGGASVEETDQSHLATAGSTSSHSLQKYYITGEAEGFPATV", "experiment": "NVS_NR_hER: NovaScreen (NVS) Nuclear Receptor Binding Assay for human Estrogen Receptor (ER) (AID 2283348)", "how_it_was_run": "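Cell-free MCF7-derived ER preparation, specific radioligand displaced by test compound, read by scintillation counting 18 h post-dosing. Duplicate single-point 25 uM screen, then concentration-response confirmation; DMSO baseline.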"}
{"smiles": "O=C(NC(=O)c1c(F)cccc1F)Nc1cc(Cl)c(Oc2ncc(C(F)(F)F)cc2Cl)c(Cl)c1", "outcome": "inactive"}
{"smiles": "C=CC(=O)OCC(COC(=O)C=C)(COC(=O)C=C)COC(=O)C=C", "outcome": "inactive"}
{"smiles": "Nc1ccc(Br)cc1", "outcome": "inactive"}
{"smiles": "O=[N+]([O-])c1c2ccccc2cc2ccccc12", "outcome": "inactive"}
{"smiles": "O=S1OC[C@@H]2[C@H](CO1)[C@]1(Cl)C(Cl)=C(Cl)[C@@]2(Cl)C1(Cl)Cl", "note": "(stereo partly specified)", "outcome": "inactive"}
{"smiles": "O=C(Cl)OCCOCCOC(=O)Cl", "outcome": "inactive"}
{"smiles": "c1csc(-c2ccc(-c3cccs3)s2)c1", "outcome": "inactive"}
{"smiles": "O=c1[nH]c2ccccc2n1C1CCN(CCCC(c2ccc(F)cc2)c2ccc(F)cc2)CC1", "outcome": "inactive"}
{"smiles": "CCCCCCCCCCCCCCC(Br)C(=O)O", "note": "(stereo unspecified)", "outcome": "inactive"}
{"smiles": "O=C(Nc1ccc(Br)cc1)c1cc(Br)cc(Br)c1O", "outcome": "inactive"}
{"smiles": "OC(c1ccc(Cl)cc1)(c1ccc(Cl)cc1)c1cccnc1", "outcome": "inactive"}
{"smiles": "CC(C)(C)c1cc([N+](=O)[O-])cc(C(C)(C)C)c1O", "outcome": "inactive"}
{"smiles": "C=CC(=O)[O][Sn]([CH2]CCC)([CH2]CCC)[CH2]CCC", "outcome": "inactive"}
